High-throughput results as filed in PubChem BioAssay.
An excerpt weighted towards active compounds, which were near 3.8% of everything screened.
Jurkat NFkB inh = inhibitors of the PMA/ionomycin-induced NF-kB reporter in Jurkat cells. PMA/ionomycin-induced NF-kB luciferase reporter, luminescence. inhibition, % at 4 µM. 0.53% of 330,000 active; in the data active means inhibition above about 50%
Gli-Sufu block = antagonists of Gli-Sufu signaling; 0.74% of 340,000 active; AID 588413; Sufu-KO-LIGHT fibroblasts, Gli luciferase reporter luminescence; inhibition, % at 5 µM;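 active means inhibition above about 55%, limit read from the data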;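 further: 0% = DMSO-treated cells and 100% = wells with medium but no cells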
Mdm2-MdmX inh = human Mdm2/MdmX binding inhibition; AID 485346; SaOS-2 split-luciferase Mdm2/MdmX complementation, luminescence; 3% of 330,000 active; O15151+Q00987; inhibition, % at 8 µM;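 active means inhibition of at least 50% at 8 µM in the primary screen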
Target sequence (O15151 whole entry, looked up): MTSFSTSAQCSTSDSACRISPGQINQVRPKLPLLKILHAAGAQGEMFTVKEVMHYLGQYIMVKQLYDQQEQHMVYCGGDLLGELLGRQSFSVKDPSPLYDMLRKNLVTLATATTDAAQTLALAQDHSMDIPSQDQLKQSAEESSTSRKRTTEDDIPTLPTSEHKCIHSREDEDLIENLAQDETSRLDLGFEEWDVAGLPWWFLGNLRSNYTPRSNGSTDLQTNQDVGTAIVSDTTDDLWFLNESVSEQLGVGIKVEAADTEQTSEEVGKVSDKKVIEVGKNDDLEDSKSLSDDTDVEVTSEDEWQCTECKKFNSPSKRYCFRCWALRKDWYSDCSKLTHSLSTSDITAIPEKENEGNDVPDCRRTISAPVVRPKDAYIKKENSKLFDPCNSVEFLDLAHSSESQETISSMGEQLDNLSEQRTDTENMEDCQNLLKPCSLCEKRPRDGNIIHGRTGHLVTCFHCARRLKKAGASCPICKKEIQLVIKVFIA
Target sequence (Q00987 whole entry, looked up): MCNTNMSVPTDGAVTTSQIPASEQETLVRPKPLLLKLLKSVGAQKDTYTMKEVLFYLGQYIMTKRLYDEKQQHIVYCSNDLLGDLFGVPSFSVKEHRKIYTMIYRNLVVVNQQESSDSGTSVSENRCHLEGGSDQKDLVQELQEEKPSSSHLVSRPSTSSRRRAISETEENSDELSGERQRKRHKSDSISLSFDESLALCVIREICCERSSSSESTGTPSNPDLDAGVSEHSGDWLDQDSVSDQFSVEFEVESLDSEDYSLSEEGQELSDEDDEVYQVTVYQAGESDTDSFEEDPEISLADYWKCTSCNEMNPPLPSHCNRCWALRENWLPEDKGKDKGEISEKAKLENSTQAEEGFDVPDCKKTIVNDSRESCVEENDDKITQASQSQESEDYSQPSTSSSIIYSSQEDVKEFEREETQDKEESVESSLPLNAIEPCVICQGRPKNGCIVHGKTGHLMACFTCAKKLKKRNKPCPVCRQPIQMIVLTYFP
Shn3 inh set2 = Schnurri-3 reporter inhibition in Clone20 osteoblasts | inhibition, % at 12.5 µM | 0.52% of 360,000 active | Clone20 osteoblast Shn3 3'UTR firefly luciferase, 24 h;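 active means mean inhibition of at least 75% with every replicate also reaching 75%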;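 further: 0% = median of neutral control wells and 100% = pilot-screen positive control compound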
697 NFkB inh = lowers PMA/ionomycin-induced NF-kB signal in 697 B cells; 697 B-cell NF-kB luciferase reporter, 16 h; inhibition, % at 4 µM; 0.33% of 330,000 active; AID 435022; in the data active means inhibition above about 35%
Jurkat NFkB conf = lowers PMA/ionomycin-induced NF-kB signal in Jurkat cells; inhibition, % at 4 µM; 27% of 2,700 active; shares compounds with Jurkat NFkB inh; Jurkat NF-kB luciferase, 16 h; AID 435020;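 active means inhibition reaching about 45% at 4 µM in either replicate, limit read from the data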;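 further: plate controls were PMA/ionomycin stimulated DMSO wells for no effect and unstimulated DMSO wells for full effect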
697 NFkB conf = lowers PMA/ionomycin-induced NF-kB signal in 697 B cells. inhibition, % at 4 µM. 697 B-cell NF-kB luciferase, 16 h. 35% of 2,000 active. shares compounds with 697 NFkB inh. AID 449746; in the data active means inhibition mostly above about 28%, no sharp cut-off; inactive means mostly below about 22%
Mdm2 MdmX conf = confirmation of human Mdm2/MdmX interaction inhibitors | inhibition, % at 8 µM | shares compounds with Mdm2-MdmX inh | 55% of 10,000 active | Mdm2-MdmX binding, luminescent assay | AID 489028; in the data active means inhibition above about 40%
Full FLuc ctr = inhibits full-length luciferase, flagging false Mdm2/MdmX hits; shares compounds with Mdm2-MdmX inh; SaOS-2 full-length luciferase counterscreen, luminescence; inhibition, % at 8 µM; 77% of 6,200 active;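 active means mean inhibition at 8 µM reaching about 37%, which flags the compound as non-specific, limit read from the data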;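 further: p53-null SaOS-2 cells with luciferase driven by a doxycycline-inducible promoter; compound on cells about two nights before reading with doxycycline added after day one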
Gli-Sufu confirm = confirmation of Gli-SUFU pathway antagonists; shares compounds with Gli-Sufu block; Sufu-KO-LIGHT cells, Gli luciferase reporter, luminescence; inhibition, % at 5 µM; 40% of 2,500 active; AID 602428;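 active means mean inhibition at 5 µM reaching about 45%, limit read from the data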;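 further: plate controls were DMSO-treated cells for no effect and wells lacking cells for full effect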
SufuKO cytotox = cytotoxicity counter-screen for Gli-SUFU antagonists; Sufu-KO-LIGHT cells cytotoxicity, ATP luminescence; 32% of 2,500 active; cytotoxicity, % at 5 µM; AID 651994; shares compounds with Gli-Sufu block;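 active means mean cytotoxicity at 5 µM above about 25%, limit read from the data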;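 further: cells exposed to compound overnight for roughly 16 to 18 hours; plate controls were DMSO wells with cells for no effect and medium without cells for full effect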
Wnt3a counter = inhibits Wnt3a reporter, counter-screen for Gli-SUFU antagonists | shares compounds with Gli-Sufu block | 20% of 2,500 active | Wnt-LIGHT cells, Wnt3a-driven luciferase reporter, luminescence | inhibition, % at 6.25 µM;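 active means mean inhibition above about 25%, limit read from the data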
Starred values were filed as active, the others as inactive; x = no result shown.

SMILES	Jurkat NFkB inh	Gli-Sufu block	Mdm2-MdmX inh	Shn3 inh set2	697 NFkB inh	Jurkat NFkB conf	Mdm2 MdmX conf	Full FLuc ctr	others
CCOc1ccc(NS(=O)(=O)c2cccc(C(=O)N3CCN(C/C=C/c4ccccc4)CC3)c2)cc1	x	53.9	x	41.6	x	x	x	x	Gli-Sufu confirm=34.1;SufuKO cytotox=13.0;Wnt3a counter=-52.1
COc1ccc2cc(C(N)=O)/c(=N\NC(=O)c3ccccc3)oc2c1	-60.5	-9.7	44.8	23.1	-42.5	x	x	x
Cc1nn(CCCC(=O)Nc2cc(Oc3ccc(F)cc3)cc([N+](=O)[O-])c2)c(C)c1[N+](=O)[O-]	-2.6	8.8	44.4	31.9	1.2	x	x	x
Cc1ccc(Nc2nc(-c3c(C)nc4ncccn34)cs2)cc1	67.6*	57.0*	74.0*	28.3	19.9	48.5*	83.9*	72.5*	Gli-Sufu confirm=64.1*;SufuKO cytotox=62.1*;Wnt3a counter=-61.4
O=S(=O)(Nc1cccc2cccnc12)c1ccccc1	100.9*	47.1	100.3*	78.8	-13.6	18.9	99.7*	52.1*
COc1ccc(CCNc2c(C)c(C)nc3ncnn23)cc1	69.6*	72.4*	50.4*	80.8*	89.4*	65.0*	46.0*	69.2*	697 NFkB conf=54.0*;Gli-Sufu confirm=70.5*;SufuKO cytotox=45.3*;Wnt3a counter=28.3*
CC1CCN(CCCNC(=O)C2CC(=O)N(CCc3ccccc3)C2)CC1 (centres undefined)	-4.3	-6.3	-9.8	-4.9	3.3	x	x	x
COc1ccc(C(=O)/C(=C\c2ccco2)N2C=CC=CC2=C(C#N)C#N)cc1	64.7*	42.7	100.4*	97.1*	-3.4	49.0*	99.3*	51.2*
CCCCC(=O)NC(c1ccc(Cl)cc1)c1ccc2cccnc2c1O (centres undefined)	51.4*	89.3*	77.1*	85.9*	-17.7	79.7*	85.8*	11.3	Gli-Sufu confirm=88.2*;SufuKO cytotox=36.7*;Wnt3a counter=87.5*
O=C(NCC1CCCO1)c1c(O)c2ccccc2[nH]c1=O (centres undefined)	-6.7	-21.8	-5.0	-53.2	-57.6	x	x	x
CC(=O)c1ccc(NC(=O)NC2CCCCCCC2)cc1	-150.1	-91.2	-85.0	-60.6	-158.9	-71.3	x	x
CCOC(=O)C(C)Oc1cccc2c(=O)n(CC(=O)NCc3ccccc3)ccc12 (centres undefined)	71.8*	57.6*	66.3*	22.7	-17.3	57.5*	50.0*	66.8*	Gli-Sufu confirm=47.9*;SufuKO cytotox=55.4*;Wnt3a counter=5.8
Cc1ccc(C(=O)CSc2nnc3ccccn23)c(C)c1	-157.6	-106.2	-55.5	-25.3	-130.7	-83.2	x	x
Nc1c(C(=O)Nc2cccc(F)c2)nnn1-c1ccc2c(c1)OCCO2	-155.4	-102.8	-112.0	-28.8	-362.4	-144.5	x	x	697 NFkB conf=-486.6
COc1cc(OC)c(C2=NOC(C(=O)NCc3cccs3)C2)cc1Cl (centres undefined)	53.5*	11.2	53.5*	22.4	-16.5	21.8	50.8*	59.2*
Cc1cc(=O)oc2cc(OCCc3ccccc3)ccc12	-78.2	-51.8	42.1	-55.2	-297.5	x	x	x	697 NFkB conf=-263.2
N=c1c2c(n(Cc3ccc(Cl)c(Cl)c3)c3c1CCC3)CCCC2	10.8	83.3*	73.7*	78.6	43.6*	x	52.0*	45.3*	697 NFkB conf=28.7*;Gli-Sufu confirm=88.7*;SufuKO cytotox=19.2;Wnt3a counter=35.8*
CCOc1ccccc1CNS(=O)(=O)c1ccc(-c2cnc(C3CC3)o2)cc1	57.5*	54.6	60.5*	66.4	-58.5	55.0*	60.0*	83.6*	Gli-Sufu confirm=55.4*;SufuKO cytotox=58.6*;Wnt3a counter=-57.8
Oc1ccccc1N=Nc1nc(-c2ccccc2)c(-c2ccccc2)[nH]1	58.5*	93.0*	86.5*	88.5*	-17.4	75.9*	86.0*	49.7*
Cc1nn(-c2ccccc2)c(N2CCCC2)c1/C=N/NC(=O)c1cc2ccccc2cc1O	-2.7	1.8	36.3	-10.4	0.1	x	x	x
O=C(CN(C(=O)c1csnn1)c1ccc(Cl)cc1)NCc1ccc2c(c1)OCO2	-9.7	52.9	-20.8	-12.3	-5.7	x	x	x	Gli-Sufu confirm=2.3;SufuKO cytotox=5.4;Wnt3a counter=-11.6
C/C(CC(=O)NCc1ccccc1)=N\NC(=O)c1cnccn1	7.5	50.2	-8.7	-0.6	13.1	x	x	x	Gli-Sufu confirm=18.7;SufuKO cytotox=2.3;Wnt3a counter=9.7
CN1/C(=C\C(=O)c2ccco2)C(C)(C)c2ccccc21	57.3*	84.4*	12.2	78.8	-69.0	-0.2	x	x	Gli-Sufu confirm=81.2*;SufuKO cytotox=35.2*;Wnt3a counter=24.1
COc1ccccc1C(=O)NNC(=S)NC(=O)c1cc(OC)c(OC)c(OC)c1	3.9	7.0	48.9	71.8	20.4	x	x	x
CCC(O)C1CCN(C(=O)c2cc(COc3ccc4ncccc4c3)on2)CC1 (centres undefined)	56.2*	72.6*	14.7	88.4*	-6.1	67.4*	x	x	Gli-Sufu confirm=65.0*;SufuKO cytotox=20.4;Wnt3a counter=40.0*
SMILES	Jurkat NFkB inh	Gli-Sufu block	Mdm2-MdmX inh	Shn3 inh set2	697 NFkB inh	Jurkat NFkB conf	Mdm2 MdmX conf	Full FLuc ctr	others
COc1ccc(-c2n(Cc3ccccc3)c3ccccc3[n+]2Cc2ccccc2)cc1	45.4	72.0*	89.4*	50.5	41.3*	x	89.2*	21.1	697 NFkB conf=33.3*;Gli-Sufu confirm=76.8*;SufuKO cytotox=32.9*;Wnt3a counter=-24.1
Cc1ccc2c(c1)sc(-c1ccc(N(C)C)cc1)[n+]2C	93.1*	55.6*	79.2*	63.0	14.5	72.8*	78.8*	47.0*
CCCCC(=O)NC(c1ccc(N(CC)CC)cc1)c1ccc2cccnc2c1O (centres undefined)	64.2*	93.5*	82.5*	93.9*	-35.0	76.0*	85.8*	20.0	Gli-Sufu confirm=88.3*;SufuKO cytotox=43.8*;Wnt3a counter=92.2*
Cc1cccc(NC(=O)COc2ccc3c(c2)CCC3)n1	-42.4	-3.8	-10.1	-64.6	-3.2	x	x	x
O=C(C1=C[C@H](c2coc3ccccc3c2=O)C[C@H](OCc2ccc(CO)cc2)O1)N1CCN(Cc2ccc3c(c2)OCO3)CC1	18.6	51.8	36.8	6.0	-0.6	x	x	x	Gli-Sufu confirm=35.0;SufuKO cytotox=6.1;Wnt3a counter=-22.8
C/C=C/COC(=O)c1[nH]c2c(c1C)C(=O)CC(c1ccco1)C2 (centres undefined)	58.6*	56.2*	64.9*	73.0	-25.3	42.8*	56.0*	73.0*	Gli-Sufu confirm=67.0*;SufuKO cytotox=60.1*;Wnt3a counter=-7.0
NC(=O)CC(NC(=O)c1ccc(Br)cc1)c1ccc(N2CCCCCC2)c([N+](=O)[O-])c1 (centres undefined)	53.8*	60.9*	25.0	89.5*	-0.3	47.3	x	x	Gli-Sufu confirm=32.1;SufuKO cytotox=22.6;Wnt3a counter=-109.0
COc1cccc(N/C(N)=N/c2nc(CSc3ccccn3)cc(=O)[nH]2)c1	57.9*	x	52.4*	x	-44.6	56.1*	48.7*	79.3*
